Laboratory results: PubChem BioAssay AID1159580 (chemical genetic matrix, 2015)
The campaign covered roughly 5,500 compounds. About 2,000 (36%) were called active. Another 18% or so got no clear call; they are omitted. Some of the results follow. Unmarked numbers belong to inactive results. No stated cut-off is given here; in the data, active means normalized growth mostly below about 0.91 (no sharp cut-off); inconclusive means no clear call, values can overlap the other calls; inactive means mostly above about 0.92.

Assay: chemical genetic growth profiling, strain panel (AID 1159580);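 further: tested at 20 µM; growth read once vehicle control cultures reached saturation at 30 °C; 1 = growth at the plate median or of vehicle wells; lower values mean less growth of the strain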
Details: S. cerevisiae deletion strains, growth OD

## COc1ccc(C2=C(C(C)=O)C(C)=NC(=S)C2C#N)cc1 (stereo not given)
Locus YAL013W, strain DEP1, active compounds read low
  normalized growth: 1.01
Locus YBR229C, strain ROT2, active compounds read low
  normalized growth: 1.02
Locus YCL061C, strain MRC1, active compounds read low
  normalized growth: 1.01
Locus YDL101C, strain DUN1, active compounds read low
  normalized growth: 1.05
Locus YDR150W, strain NUM1, active compounds read low
  normalized growth: 0.933
Locus YEL061C, strain CIN8, active compounds read low
  normalized growth: 1.04
Locus YGR078C, strain PAC10, active compounds read low
  normalized growth: 0.993
Locus YHR030C, strain SLT2, active compounds read low
  normalized growth: 0.947
Locus YHR087W, strain rtc3, active compounds read low
  normalized growth: 1.04
Locus YJL187C, strain SWE1, active compounds read low
  normalized growth: 1
Locus YJR043C, strain POL32, active compounds read low
  normalized growth: 1.04
Locus YJR075W, strain HOC1, active compounds read low
  normalized growth: 1.01
Locus YKL190W, strain CNB1, active compounds read low
  normalized growth: 0.987
Locus YLR039C, strain RIC1, active compounds read low
  normalized growth: 0.977
Locus YLR058C, strain SHM2 (second series), active compounds read low
  normalized growth: 0.994
Locus YLR085C, strain ARP6, active compounds read low
  normalized growth: 0.89
Locus YLR262C, strain YPT6, active compounds read low
  normalized growth: 0.972
Locus YML094W, strain GIM5, active compounds read low
  normalized growth: 1.12
Locus YMR219W, strain ESC1, active compounds read low
  normalized growth: 0.998
Locus YMR263W, strain SAP30, active compounds read low
  normalized growth: 0.905
Locus YMR307W, strain GAS1, active compounds read low
  normalized growth: 0.702
Locus YNL128W, strain TEP1, active compounds read low
  normalized growth: 0.983
Locus YNL153C, strain GIM3, active compounds read low
  normalized growth: 1.03
Locus YNL298W, strain CLA4 (second series), active compounds read low
  normalized growth: 0.89
Locus YNL322C, strain KRE1, active compounds read low
  normalized growth: 1
Locus YNR030W, strain Alg12, active compounds read low
  normalized growth: 0.987
Locus YOL006C, strain TOP1, active compounds read low
  normalized growth: 0.754
Locus YPL055C, strain LGE1, active compounds read low
  normalized growth: 0.97
Locus YPL241C, strain CIN2, active compounds read low
  normalized growth: 0.943
Locus YPR135W, strain CTF4, active compounds read low
  normalized growth: 0.356 (active)
